Test results taken from PubChem BioAssay (NCATS).
Results filed as inconclusive are left out. Unmarked numbers belong to inactive results. Activity calls are given as the source filed them. Calls come from the whole dose curve; as a rule, active = well fitted inhibition curve with a large enough effect; inconclusive = small, poorly fitted or top-dose-only effect; inactive = flat fitted curve, though single readings scatter.

These molecules were tested against Glutathione peroxidase 1 (Homo sapiens) (UniProt P07203) (assay: Primary qHTS Assay for Inhibitors of Recombinant Selenoprotein Glutathione Peroxidase 1 (GPX1) (AID 1845191; note: nearly all actives have a fitted effect of over 65% in size)). Conditions: recombinant GPX1, GR-coupled NADPH fluorescence, 15 min; series mostly up to 48.8 µM; activity, negative = inhibition: at the top concentration.
Glutathione peroxidase 1 (Homo sapiens), sequence (P07203 whole entry, looked up): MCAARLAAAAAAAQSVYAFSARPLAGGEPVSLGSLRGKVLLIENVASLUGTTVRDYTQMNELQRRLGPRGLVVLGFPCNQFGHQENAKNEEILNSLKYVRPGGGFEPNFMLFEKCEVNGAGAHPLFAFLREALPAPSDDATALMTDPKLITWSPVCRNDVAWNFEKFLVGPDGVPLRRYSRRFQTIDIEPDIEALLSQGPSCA
Procedure, shortened: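 10 nM GPX1 + cpd, 30 min RT; start w/ 1 mM GSH, 0.5 mM cumene hydroperoxide, 0.5 mM NADPH, 100 nM GR, 0.01% BSA; buffer 50 mM Tris-HCl pH 7.5, 2 mM EDTA, 150 mM NaCl; Fl 340/450, 0 & 15 min.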
% is set by controls: 0 for no effect and ±100 for the full control effect.

Compound	outcome	activity, negative = inhibition
C=CC1(C)CC(O)C2(CCC3C(C)(C(=O)O)CCCC3(C)C2=O)C1 (stereo not drawn)	inactive [at 27.7 µM]	
O=C(/C=C/c1ccc(O)cc1)O[C@H]1[C@@H]2C=CO[C@@H](O[C@@H]3O[C@H](CO)[C@@H](O)[C@H](O)[C@H]3O)[C@@H]2[C@@]2(CO)O[C@@H]12	inactive [at 27.7 µM]	
CC(=O)O[C@@H]1[C@@H](OC(=O)/C=C/c2ccccc2)[C@H](C)O[C@@H](O[C@H]2[C@@H]3C=CO[C@@H](O[C@@H]4O[C@H](CO)[C@@H](O)[C@H](O)[C@H]4O)[C@@H]3[C@@]3(CO)O[C@@H]23)[C@@H]1OC(C)=O		-8.07% [at 15.3 µM]
CCOC(=O)c1ccc(N(C)c2csc(-c3ccccc3)n2)cc1		-11.4%
CC(C)C(=O)O[C@@H]1[C@@H](O)[C@@H](O[C@H]2O[C@H](CO)[C@@H](O)[C@H](O)[C@H]2O)O[C@H](CO)[C@H]1O		-15.8% [at 27.7 µM]
C=CC(C)(O)CC/C=C(\C)C(=O)OC1CC2(C(=O)O)CCC3(C)C(=CCC4C5(C)CCC(OC6OC(COC7OCC(O)C(O)C7O)C(O)C(OC7OCC(O)C(O)C7O)C6OC6OC(CO)C(O)C(O)C6OC6OCC(O)C(O)C6O)C(C)(C)C5CCC43C)C2CC1(C)C (stereo not drawn)	inactive [at 9.52 µM]	
CC[C@H]1OC(=O)C[C@@H](O)[C@H](C)[C@@H](O[C@@H]2O[C@H](C)[C@@H](O)[C@H](N(C)C)[C@H]2O)[C@@H](CCN2C[C@H](C)C[C@H](C)C2)C[C@@H](C)C(=O)/C=C/C(C)=C/[C@@H]1CO[C@@H]1O[C@H](C)[C@@H](O)[C@@H](OC)[C@H]1OC		-0.717%
CC(=O)N1c2ccccc2C2(O)CC3C(=O)NC(CC(C)C)C(=O)N3C12 (stereo not drawn)		0.155% [at 27.7 µM]
